{"source": "PubChem BioAssay (Tox21)", "note": "Results filed as inconclusive are left out. Where a call stands in place of a potency, no number is given. Values without a mark were called inactive. Activity calls are given as the source filed them. Calls come from the whole dose curve; as a rule, active = well fitted inhibition curve with a large enough effect in the signal ratio in the repeat runs (not every such curve was filed as active); inconclusive = weak or mixed curves, or effect the other way; inactive = flat fitted curve, though single readings scatter; the % refers to the signal ratio.", "data": [{"assay": "cAMP Responsive Elements (CRE) small molecule antagonists, cell-based qHTS assay (AID 1963591)", "conditions": "CRE-bla HEK293T, beta-lactamase FRET ratio; series mostly up to 92.4 µM", "excerpt": "U.S. Tox21 Program National Center for Advancing Translational Sciences [NCATS] Division of Preclinical Innovation [DPI] U.S. Environmental Protection Agency [EPA] National Institutes of Environmental Health Sciences [NIEHS] National Toxicology Program [NTP] U.S. Food and Drug Administration [FDA] Tox21 Assay Overview: CREB (cyclic-AMP Responsive Element Binding Protein) is a cellular transcription factor. It binds to certain DNA sequences called cAMP Responsive Elements (CRE) and regulates the transcription of the genes. […] This cell line can be used to find agonists/antagonists of the cyclic AMP signaling pathway. The activation of the report gene under culture conditions can be detected by fluorescence intensity. This cell line has been used to screen the Tox21 10K compound library to […].\nTox21 Assay Protocol Summary: CRE-bla Hek 293T cells were suspended in assay medium (DMEM containing 10% dialyzed FBS, 0.1 mM NEAA, 1 mM sodium pyruvate and 25 mM HEPES) and dispensed at 2,000 cells/4 uL /well into 1536-well black wall/clear bottom plates using a Multidrop Combi (ThermoFisher Scientific, Waltham, MA) dispenser. After the assay plates were incubated at 37 C/5% CO2 for 18 hrs, 23 nL of compounds dissolved in DMSO, positive controls or DMSO only was transferred to the assay plate by a pintool workstation (Kalypsys, San Diego, CA), followed by addition of 1 […] uL of 1.25uM NKH477 (0.25 uM as final concentration) in assay medium using a Flying Reagent Dispenser (Aurora Discovery, San Diego, CA). The plates were incubated at 37 C and 5% CO2 for 3 hrs. Then 1 uL of LiveBLAzer B/G FRET substrate (Invitrogen, Carlsbad, CA) was added to each well using Bioraptr Flying Reagent Dispenser (FRD, Aurora Discovery, San Diego, CA). The plates were incubated at room temperature for 2 h.", "values": [{"smiles": "C=C(C)C(=O)OCCOP(=O)(O)O", "Potency": "inactive"}, {"smiles": "COCCCOc1ccnc(CS(=O)c2nc3ccccc3[nH]2)c1C", "note": "(stereo not given)", "Potency": "inactive"}, {"smiles": "CC(C)CC(C)(N)C#N", "note": "(stereo not given)", "Potency": "inactive"}, {"smiles": "Nc1cccc(N)n1", "Potency": "inactive"}, {"smiles": "COc1cccc(Br)c1", "Potency": "inactive"}, {"smiles": "CO[Si](C)(C)OC", "Potency": "inactive"}, {"smiles": "c1c[nH]cn1", "Potency": "inactive"}, {"smiles": "C(=C\\c1ccccc1)/c1ccccc1", "Potency": "inactive"}, {"smiles": "CC(=O)N[C@H]1[C@H]([C@H](O)[C@H](O)CO)OC(C(=O)O)=C[C@@H]1N=C(N)N", "Potency": "inactive"}, {"smiles": "NCC1CCCC(CN)C1", "note": "(stereo not given)", "Potency": "inactive"}, {"smiles": "CCOC(=O)c1c(C)n(C)c2ccc(O)cc12", "Potency": "inactive"}, {"smiles": "C1CCC2OC2C1", "note": "(stereo not given)", "Potency": "inactive"}, {"smiles": "O=P(O)(OCc1ccccc1)OCc1ccccc1", "Potency": "inactive"}, {"smiles": "CC#N", "Potency": "inactive"}, {"smiles": "C[N+](C)(C)CC(O)CCl", "note": "(stereo not given)", "Potency": "inactive"}, {"smiles": "O=C1Nc2ccccc2C1(c1ccc(O)cc1)c1ccc(O)cc1", "Potency": "inactive"}, {"smiles": "CCN(Cc1cccc(S(=O)(=O)O)c1)c1ccccc1", "Potency": "inactive"}, {"smiles": "CC1=CC[C@@]23C[C@@H]1C(C)(C)[C@@H]2CC[C@H]3C", "Potency": "inactive"}, {"smiles": "CCN(CCO)c1cccc(C)c1", "Potency": "inactive"}, {"smiles": "CC(=O)CC(=O)Nc1ccccc1C", "Potency": "inactive"}, {"smiles": "c1ccsc1", "Potency": "inactive"}, {"smiles": "CCOCCOCCOCC", "Potency": "inactive"}, {"smiles": "COC(OC)OC", "Potency": "inactive"}, {"smiles": "O=C1CC2CC1C1CCCC21", "note": "(stereo not given)", "Potency": "inactive"}, {"smiles": "CC(C)(O)C#CC(C)(C)O", "Potency": "inactive"}, {"smiles": "Cc1cccnc1", "Potency": "inactive"}, {"smiles": "NCC1(Cc2noc(=O)[nH]2)CCCCC1", "Potency": "inactive"}, {"smiles": "C1CSCCS1", "Potency": "inactive"}, {"smiles": "CCC(C)C(=O)OCCc1ccccc1", "note": "(stereo not given)", "Potency": "inactive"}, {"smiles": "COc1ccc(N)c(C)c1", "Potency": "inactive"}, {"smiles": "CCCCCCCCCCCCCCCCI", "activity change, negative = inhibition": "-14.2% [at 18.9 µM]"}, {"smiles": "CCCCCCCCS", "Potency": "inactive"}, {"smiles": "CCOCCOC(=O)/C=C/c1ccc(OC)cc1", "Potency": "inactive"}, {"smiles": "CCCCCCC1(C)CCC(=O)O1", "note": "(stereo not given)", "Potency": "inactive"}, {"smiles": "CCCCCCCCSCC", "Potency": "inactive"}, {"smiles": "C/C=C/C(=O)CCCC", "Potency": "inactive"}, {"smiles": "CC(=O)CC(=O)Nc1ccccc1", "Potency": "inactive"}, {"smiles": "OC1CCCC1", "Potency": "inactive"}, {"smiles": "CCCCCCCCCCCCCCCCCCOCC(O)CO", "note": "(stereo not given)", "Potency": "inactive"}, {"smiles": "OCCNCCO", "Potency": "inactive"}]}]}
